Screens deposited in PubChem BioAssay by National Center for Advancing Translational Sciences (NCATS).
Most compounds without a hit are left out; they make up all but 3.3% or so of the library.
AmpC inh detg: blocks E. coli AmpC beta-lactamase in detergent assay; Potency, µM (doses to about 114 µM), inactives show at the highest dose activity change, negative = inhibition, actives largely listed as inhibitors; 370,000 tested, 0.041% active; AID 485294; AmpC hydrolysis of nitrocefin, absorbance 480 nm, 0.01% Triton;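 note: 0% = no-compound wells and -100% = no-enzyme wells; nearly all actives have a fitted effect of over 25% in size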
Target sequence (P00811 whole entry, looked up): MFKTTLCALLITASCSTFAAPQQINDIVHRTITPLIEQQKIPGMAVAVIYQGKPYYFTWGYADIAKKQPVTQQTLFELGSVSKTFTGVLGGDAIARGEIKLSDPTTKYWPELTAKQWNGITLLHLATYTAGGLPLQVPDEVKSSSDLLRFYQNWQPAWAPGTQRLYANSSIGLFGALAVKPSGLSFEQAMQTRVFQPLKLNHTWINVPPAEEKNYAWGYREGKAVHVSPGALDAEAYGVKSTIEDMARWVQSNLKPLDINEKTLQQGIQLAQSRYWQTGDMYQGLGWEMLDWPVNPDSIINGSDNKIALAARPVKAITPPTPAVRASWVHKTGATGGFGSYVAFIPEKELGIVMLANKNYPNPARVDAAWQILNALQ
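20 mM phosphate pH 7.0 + 0.01% (detergent screen) or 0.0001% Triton X-100; 5.3 nM AmpC reagent; cpd preinc 15 min RT; nitrocefin (800 uM stock) to start; A480 q20 s × 4 min; Activity was normalised to no-enzyme and no-compound control wells.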
AmpC inh no detg: blocks E. coli AmpC beta-lactamase in detergent-free assay; P00811; AmpC nitrocefin hydrolysis, absorbance 480 nm, 0.0001% Triton; Potency, µM (top dose mostly 57.1 µM), for inactives: at the highest dose activity change, negative = inhibition, hits mostly inhibitors; 330,000 tested, 0.52% active; AID 485341;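 note: plate controls were no compound for no effect and no enzyme for full effect; nearly all actives have a fitted effect of over 20% in size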
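AmpC (5.3 nM in the dispensed reagent) in 20 mM phosphate pH 7.0 with 0.01% (detergent screen) or 0.0001% Triton X-100 was preincubated with compounds for 15 min at room temperature. Nitrocefin was then added from an 800 uM solution, and hydrolysis was followed at 480 nm.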
Sm TGR inh: inhibitors of Schistosoma mansoni thioredoxin glutathione reductase; AID 485364; Potency, µM (doses to about 114 µM), inactives show at the top dose activity change, negative = inhibition, most hits filed as inhibitors; purified TGR, DTNB reduction, TNB absorbance 405 nm; 360,000 tested, 3% active; note: nearly all actives have a fitted effect of over 60% in size
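Kinetic colorimetric format: TGR-catalysed, NADPH-driven DTNB reduction monitored via TNB absorbance. Enzyme dispensed at 20 nM; compound exposure 15 min at room temperature before reaction start.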
* hit, by the source's call; ? = inconclusive; · = no result given; [ ] = dose if it differs, or a comment. Calls come from the whole dose curve; as a rule, active = well fitted curve in the direction sought with a large enough effect; inconclusive = small, poorly fitted or top-dose-only effect, or another doubt; inactive = no such curve, though single readings can be large; an effect the other way counts as inactive or inconclusive. Unless noted, % is set by controls: 0 for no effect and ±100 for the full control effect; potency is the fitted concentration of half-maximal effect.

SMILES | AmpC inh detg | AmpC inh no detg | Sm TGR inh
CCOC(=O)NC1(NCc2ccccc2)Oc2ccccc2O1 | -5% | -16% | 32µM*
CC(C)CCNC(=O)c1ccc2nc(CCc3ccccc3)oc2c1 | 21% | · | 1%
Cc1ccc(N=C2NC(=O)/C(=C\c3ccsc3)S2)c(C)c1 | 3% | -21% | 6%
COc1ccc(C(=O)CCS(=O)(=O)c2ccc(C)cc2)cc1 | -1% | -13% | 1µM*
O=[N+]([O-])c1cccc(NC(=S)N2CCN(S(=O)(=O)c3ccccc3)CC2)c1 | 5% | 22µM* | 1%
O=C(NCCc1ccc(O)c(O)c1)C1COc2ccccc2O1 (configuration not stated) | -9% | -43% | 4.5µM*
COCCn1c(SCC(=O)c2c[nH]c3ccccc23)nc2cc(C(=O)NC(C)C)ccc2c1=O | 3% | · | -29%
C(=C\c1ccccc1)/CSc1nnc(-c2ccccn2)n1Cc1ccco1 | -6% | 13% | 35µM*
C/C(=C\c1ccco1)C1C(C#N)=C(N)OC2=C1C(=O)CC(C)(C)C2 (configuration not stated) | ? | -37% | 35µM*
CN(CC1CCOCC1)C(=O)CC1C(=O)NCCN1Cc1cccc(F)c1 (configuration not stated) | ? | 73% | ?
O=C(Nc1ccc2ccccc2n1)Nc1cccs1 | 3% | -38% | -1%
CCCCCCCCCc1nc2sc3c(c2c(=O)n1NC(=O)c1ccc([N+](=O)[O-])cc1)CC(C)(C)OC3 | -2% | -29% | 4%
Cc1cc(N=Nc2ccccc2)c(NCC(O)C(O)C(O)CO)cc1C (configuration not stated) | 8% | 152% | -1%
Cc1ccccc1N(CC(=O)NCCSCc1ccco1)S(C)(=O)=O | -15% | 19% | 22µM*
COc1ccc(OC)c2[nH]c(=O)c(CCNC(=O)c3ccc4c(c3)OCO4)cc12 | 10% | 39% | 3%
Cc1ccc(C(C)C)c(OCc2ccc(C(=O)N/N=C/c3ccc(O)c(O)c3)cc2)c1 | 17% | -19% | 2%
CN1CCN(C(=O)C2=C[C@@H](c3ccccc3)C[C@@H](OCCCCO)O2)CC1 | 5% | 10% | 40µM*
CC(C)N1CC2=C(OC(N)=C(C#N)C2c2cccnc2)/C(=C/c2cccnc2)C1 (configuration not stated) | -10% | 26% | -20%
COc1ccc2cc(CN(Cc3ccco3)C(=S)NCC3CCCO3)c(=O)[nH]c2c1 (configuration not stated) | -1% | -11% | -27%[57.1 µM]
Cc1ccc(SCc2[nH]nc3c2C(c2ccco2)C(C#N)=C(N)O3)cc1 (configuration not stated) | ? | -35% | ?
COc1cc(-c2nnn(CC(=O)Nc3ccc(OC(F)(F)F)cc3)n2)cc(OC)c1OC | 5% | · | 6%
O=C(Nc1cccc(C(=O)O)c1)/C(=C\c1ccco1)NC(=O)c1ccccc1 | -8% | -18% | ?
O=C1NCCCC2c3c(cc(Br)c(O)c3Br)OC12N1CCOCC1 (configuration not stated) | -9% | 0% | 40µM*
O=C(COC(=O)c1cccc([N+](=O)[O-])c1)Nc1ncc(Br)s1 | · | -31% | ·
CCOC(=O)N1CCN(S(=O)(=O)c2ccc(Cl)cc2)CC1 | -14% | -3% | -11%
SMILES | AmpC inh detg | AmpC inh no detg | Sm TGR inh
O=C(Nc1ccc2c(c1)nc1n2CCN(C2CCCCC2)C1)c1ccco1 | 1% | 13% | ?
O=C(Nc1ccc(C(F)(F)F)cc1)c1ccccc1-n1cnnn1 | ? | -15% | -6%
Cc1noc(NS(=O)(=O)c2ccc(NC(=O)CC(C)C)cc2)c1C | -5% | -2% | -6%
NC(N)=NS(=O)(=O)c1ccc(NC(=S)NC(=O)/C=C/c2ccccc2)cc1 | -11% | -18% | 89µM*
O=C(CCN1CCOCC1)c1ccc(N2CCCCC2)cc1 | 6% | 0% | 14µM*
COc1ccccc1S(=O)(=O)Cc1ccc(C(=O)N2CCN(c3ccccn3)CC2)o1 | -8% | 21% | 28µM*
Cc1cccc(C)c1NC(=O)Cn1c(=O)cc(C)c2c(C)nn(-c3cccc(Cl)c3C)c21 | 22% | · | -2%
Cc1cc(C)c(C#N)c(Nc2cccc(C)c2C)n1 | 3% | -11% | -1%
S=C(Nc1cccnc1)N1CCN(c2ccccc2Cl)CC1 | -2% | 7% | -6%
Cc1ccc(S(=O)(=O)N2CCCCC2)cc1C(=O)OCC(=O)NC(=O)NC12CC3CC(CC(C3)C1)C2 | -8% | -37% | -1%
Cc1ccc(S(=O)(=O)NCC2(c3ccccc3)CCN(C)CC2)cc1 | 2% | -21% | 0%
COC(=O)c1ccc(-n2c(CCC(=O)O)ccc2-c2ccccc2)cc1 | -1% | -20% | 14µM*
COc1ccc(NC(=O)C(C)Sc2cc(-c3ccccc3)nc(C)n2)cc1Cl (configuration not stated) | 17% | · | 10%
O=C1N/C(=C/c2ccco2)C(=O)N1Cc1ccccc1F | ? | -38% | 56µM*
COc1cccc(-c2ncc3ccccc3c2CO)c1 | 2% | -12% | -11%
O=[N+]([O-])c1cc(Cl)ccc1N1CCCC1 | 0% | -9% | 0%
O=[N+]([O-])c1ccc(S(=O)(=O)c2ccccc2)nc1 | 8% | -18% | 0.32µM*
COc1ccc(O)c(C(=O)C2c3ccccc3C(=O)N2c2ccc(C)cc2)c1 (configuration not stated) | -2% | -53% | 0%
